The record followed here is PubChem BioAssay (Tox21).

A short description of test [1]: A CellTox Green Cytotoxicity Assay to monitor cytotoxicity in HepG2 cells - 8 hour (AID 1224890). Note: nearly all actives have a fitted effect of over 45% in size. Note: potency is the fitted concentration of half-maximal effect. In outline:
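Continuous culture of HepG2 cells with a membrane-impermeant DNA dye; rising fluorescence marks dead cells. Compound exposure lasted up to 40 h at 37 C, with reads every 8 h from 0 h.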

Test [2] can be described thus: qHTS assay to identify small molecule antagonists of the estrogen receptor alpha (ER-alpha) signaling pathway using the BG1 cell line in the presence of 0.1 nM 17-beta-estradiol - cell viability counter screen (AID 1259241). Note: nearly all actives have a fitted effect of over 40% in size. In outline: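 Cytotoxicity counter-screen: live-cell protease activity measured by fluorescence (30 min reagent step) in the same wells. Cells were VM7Luc4E2 with endogenous ER-alpha and ERE-driven luciferase, treated 22 hr at 37C alongside 0.1 nM 17beta-estradiol final.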
(qHTS replaces the single test concentration by a dilution series.)

A short description of test [3]: qHTS assay to identify small molecule antagonists of the androgen receptor (AR) signaling pathway using the MDA cell line in the presence of 0.5 nM R1881 - cell viability counter screen (AID 1259242). Note: nearly all actives have a fitted effect of over 45% in size. In outline: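 Fluorescence from CellTiter-Fluor, which reports protease activity of live cells, was read 30 min after reagent addition to MDA-kb2 cells that had been incubated 16 hr with compound and 0.5 nM R1881.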

The target in test [4] is Androgen receptor (Homo sapiens) (UniProt P10275). As to the kind of experiment: qHTS assay to identify small molecule antagonists of the androgen receptor (AR) signaling pathway using the MDA cell line in the presence of 0.5 nM R1881 (AID 1259243). Note: nearly all actives have a fitted effect of over 50% in size. Note: potency is the fitted concentration of half-maximal effect. The procedure, abridged: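 Inhibition of R1881 (0.5 nM final) induced reporter signal was measured in human MDA-kb2 cells; note the MMTV promoter also responds to GR. Exposure lasted 16 hr at 37C.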
Chain of Androgen receptor (Homo sapiens) (P10275 whole entry, looked up): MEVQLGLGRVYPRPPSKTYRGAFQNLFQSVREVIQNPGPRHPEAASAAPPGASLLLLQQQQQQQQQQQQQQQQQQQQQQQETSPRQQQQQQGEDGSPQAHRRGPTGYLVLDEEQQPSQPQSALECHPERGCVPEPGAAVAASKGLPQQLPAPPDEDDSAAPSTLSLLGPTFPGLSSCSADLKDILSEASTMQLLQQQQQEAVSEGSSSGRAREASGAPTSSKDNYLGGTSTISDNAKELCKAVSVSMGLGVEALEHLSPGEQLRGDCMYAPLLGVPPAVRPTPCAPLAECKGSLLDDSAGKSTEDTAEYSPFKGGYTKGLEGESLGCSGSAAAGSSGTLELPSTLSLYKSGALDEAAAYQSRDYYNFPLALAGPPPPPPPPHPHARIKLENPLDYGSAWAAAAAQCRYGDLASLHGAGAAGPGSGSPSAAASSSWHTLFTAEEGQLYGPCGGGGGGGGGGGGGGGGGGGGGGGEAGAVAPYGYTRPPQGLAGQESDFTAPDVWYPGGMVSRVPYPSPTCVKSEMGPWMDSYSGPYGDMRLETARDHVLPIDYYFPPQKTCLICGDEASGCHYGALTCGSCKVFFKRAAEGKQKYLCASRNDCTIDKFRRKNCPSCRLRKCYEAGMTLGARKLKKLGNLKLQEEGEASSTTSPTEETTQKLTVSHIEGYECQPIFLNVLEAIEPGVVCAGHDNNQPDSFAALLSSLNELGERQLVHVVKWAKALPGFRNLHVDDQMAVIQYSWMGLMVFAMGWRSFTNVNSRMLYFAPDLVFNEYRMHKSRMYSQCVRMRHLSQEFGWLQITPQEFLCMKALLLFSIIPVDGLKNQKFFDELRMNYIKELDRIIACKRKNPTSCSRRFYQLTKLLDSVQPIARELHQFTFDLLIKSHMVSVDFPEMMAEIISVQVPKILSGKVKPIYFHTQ

Test [5] is described as follows: qHTS assay to identify small molecule HDAC inhibitors (AID 1259364). Note: top concentration of the series differs between compounds; nearly all actives have a fitted effect of over 45% in size. In outline:
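Endogenous HDAC class I/II activity was measured in wild-type HCT-116 cells by HDAC-Glo luminescence after 2 h compound treatment.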

Test [6] can be described thus: qHTS assay to identify small molecule HDAC inhibitors - cell viability counter screen (AID 1259365). Note: series mostly up to about 92 µM; nearly all actives have a fitted effect of over 50% in size. The procedure, abridged: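 CellTiter-Glo luminescence (30 min, room temperature) reported viability after a 2 h compound exposure at 37 C. Cells: wild-type HCT-116, 1,500 per well, seeded the night before.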
Test [7] can be described thus: qHTS assay to identify small molecule agonists of the sonic hedgehog signaling (Shh) pathway - cell viability counter screen (AID 1259366). Note: nearly all actives have a fitted effect of over 50% in size. The procedure, abridged: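 Cytotoxicity counter screen: CellTiter-Fluor reagent added after 23 h compound exposure, then 1 h at 37C and fluorescence read. Cells were 3T3 Gli1-Luc, seeded 2,000 per well and dosed 4 h post-plating.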

Test [8] is described as follows: qHTS assay to identify small molecule antagonists of the sonic hedgehog signaling (Shh) pathway - cell viability counter screen (AID 1259367). Note: nearly all actives have a fitted effect of over 55% in size. In outline:
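Using CellTiter-Fluor, viability of Gli1-Luc reporter 3T3 cells is read by fluorescence in the wells used for the Shh luciferase assay. Treatment lasts 23 hr with conditioned medium, then reagent 1 hr at 37C.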

The target of test [9] is Estrogen receptor (Homo sapiens) (UniProt P03372). As to the kind of experiment: qHTS assay to identify small molecule antagonists of the estrogen receptor alpha (ER-alpha) signaling pathway using the BG1 cell line in the presence of 0.1 nM 17-beta-estradiol (AID 1259244). Note: nearly all actives have a fitted effect of over 50% in size. Note: potency is the fitted concentration of half-maximal effect. In outline:
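Quantitative high-throughput screen in VM7Luc4E2 cells: compound plus 0.1 nM E2 (final), 22 h, 37C, 5% CO2; ONE-Glo added, 30 min room temperature, luminescence measured.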

The nature of test [10]: qHTS assay to identify small molecule phospholipidosis (PLD) inducers (AID 1259344; active = well fitted curve in the direction sought with a large enough effect; an effect the other way counts as inactive or inconclusive). In outline: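 Fluorescent phospholipid staining (LipidTOX Red) measured by automated microscopy in fixed HepG2 cells after 24 h treatment; nuclei counterstained with Hoechst 33342; amiodarone as reference inducer.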

Each structure is given as a SMILES string. Values without a mark were called inactive. Inconclusive results are not listed. Active and inactive are the calls of the source. Unless noted, calls come from the whole dose curve; as a rule, active = well fitted curve in the direction sought with a large enough effect in the repeat runs; inconclusive = weak or mixed curves; inactive = no such curve, though single readings can be large; an effect the other way counts as inactive or inconclusive.

Chain of Estrogen receptor (Homo sapiens) (P03372 whole entry, looked up): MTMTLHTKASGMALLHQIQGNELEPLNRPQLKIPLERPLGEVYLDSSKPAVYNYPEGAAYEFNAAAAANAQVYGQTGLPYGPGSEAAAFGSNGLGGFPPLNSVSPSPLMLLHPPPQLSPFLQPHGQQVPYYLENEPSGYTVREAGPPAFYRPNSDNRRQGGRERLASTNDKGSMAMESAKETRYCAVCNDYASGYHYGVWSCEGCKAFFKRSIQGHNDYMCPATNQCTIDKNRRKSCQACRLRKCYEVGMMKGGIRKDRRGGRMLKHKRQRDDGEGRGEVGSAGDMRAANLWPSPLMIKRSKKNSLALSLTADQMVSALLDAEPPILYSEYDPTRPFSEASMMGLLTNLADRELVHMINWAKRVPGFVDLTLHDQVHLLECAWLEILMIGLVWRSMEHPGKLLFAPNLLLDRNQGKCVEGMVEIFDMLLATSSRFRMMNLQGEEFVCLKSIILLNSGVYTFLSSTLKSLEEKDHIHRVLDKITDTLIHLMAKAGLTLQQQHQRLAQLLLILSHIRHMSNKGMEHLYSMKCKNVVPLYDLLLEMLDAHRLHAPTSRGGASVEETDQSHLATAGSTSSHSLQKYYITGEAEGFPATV

With `CC1(C)C2=CCCC(C)(C)[C@]23CC[C@H]1C3`, the Potency result in test [1], in [2], in [3], in test [4], in test [5] and in test [6] was “inactive” throughout. Also, the Potency result in test [7] and in [8] was “inactive” throughout.
As to `CCOC(=O)[C@@H](C)Oc1ccc(Oc2nc3ccc(Cl)cc3o2)cc1`, the Potency entry in test [1], in [2], in test [3], in [4], in test [6] and in [7] was “inactive” in each case. Also, in [8], the Potency entry was “inactive”.
As for `O=C(CCCCCCCCC#CI)Oc1ccccc1`, the Potency result in [1], in [2], in test [3], in [4], in [6] and in [7] was “inactive” throughout. Moreover, the Potency result in test [8] is “inactive”.
In the case of `CCOC(=O)/C=C/C(=O)O`, the Potency entry in test [1], in test [2], in test [3], in test [4], in test [9] and in test [6] was “inactive” in each case. Moreover, the Potency result in test [7] and in test [8] was “inactive” throughout.
As to `C=CC(=C)CCCC(C)(C)OC(C)=O`, the Potency result in test [1], in [2], in [3], in test [4], in [5] and in test [6] was “inactive” throughout. For the same compound, the Potency result in [7] and in test [8] was “inactive” throughout.
Regarding `Cn1c(=O)c2c(ncn2CC(=O)O)n(C)c1=O`, the Potency result in test [1], in test [2], in test [3], in test [4], in [9] and in test [5] was “inactive” in each case. The Potency result in test [6], in test [7] and in test [8] was “inactive” each time.
As to `CCCOC(=O)c1ccc(N)cc1`, the Potency result in [1], in [2], in test [3], in test [4], in test [9] and in test [5] was “inactive” throughout. The Potency result in test [6], in test [7] and in [8] was “inactive” throughout.
In the case of `O=[N+]([O-])c1cccc(S(=O)(=O)NCCNS(=O)(=O)c2cccc([N+](=O)[O-])c2)c1`, the Potency entry in test [1], in test [2], in [3], in test [4], in [9] and in test [5] was “inactive” throughout. Besides, the Potency entry in [6], in [7] and in test [8] was “inactive” each time. Besides, the compound was classed as inactive in test [10].
For the compound `Oc1ccc(Nc2ccccc2)cc1`, the Potency entry in [1], in test [2], in [3], in test [9], in [6] and in test [7] was “inactive” in each case. The Potency entry in [8] is “inactive”. The Potency in test [4] was 30.6 µM (active).
Consider `CCCCCCCCCCCCCCC[C@H](O)[C@@H](N)CO`, for which, in test [1], the Potency was 23.9 µM (active). Further, the Potency entry in [2], in [3], in [4], in test [9], in test [5] and in test [6] was “inactive” each time. Moreover, the Potency entry in test [7] and in [8] was “inactive” each time. For the same compound, the call in test [10] was inactive.
In the case of `CCOC(=O)C(C)Oc1ccc(Oc2nc3ccc(Cl)cc3o2)cc1` (stereo not given), the Potency result in test [1], in test [2], in test [3], in test [4], in test [5] and in test [6] was “inactive” throughout. Besides, the Potency entry in [7] and in test [8] was “inactive” each time.
For `C[N+](C)(C)CCOC(N)=O`, the Potency result in test [1], in [2], in [3], in test [4], in [6] and in test [7] was “inactive” each time. The Potency result in [8] is “inactive”. In addition, the call in test [10] was inactive.
`O=C(O)Cc1ccc(-c2ccccc2)cc1`: the Potency entry in test [1], in [2], in test [3], in [4], in test [9] and in [6] was “inactive” in each case. Moreover, the Potency entry in test [7] and in test [8] was “inactive” each time.
For `CC(=O)OCC(=O)[C@H]1CC[C@H]2[C@@H]3CCC4=CC(=O)CC[C@]4(C)[C@H]3CC[C@]12C`, the Potency entry in [1], in test [2], in test [3], in test [4], in test [9] and in test [5] was “inactive” throughout. Also, the Potency result in test [6], in test [7] and in [8] was “inactive” throughout.
For `COC(=O)c1cc(Cl)ccc1NS(=O)(=O)C(F)(F)F`, the Potency entry in test [1], in test [2], in [3], in test [4], in test [5] and in [6] was “inactive” in each case. The Potency result in test [7] and in [8] was “inactive” throughout.
For the compound `OCC1CC=CCC1` (stereo not given), the Potency result in test [1], in [2], in test [3], in test [4], in test [9] and in test [5] was “inactive” throughout. The Potency result in test [6], in [7] and in [8] was “inactive” each time.
Regarding `CC1=NN(c2ccc(C(=O)O)cc2)C(=O)C1`, the Potency entry in test [1], in test [2], in [3], in test [4], in test [5] and in [6] was “inactive” each time. Besides, in test [8], the Potency entry was “inactive”.
As for `O=C(CCC1CCN(Cc2ccccc2)CC1)c1ccc2c(c1)NCCCC2`, the Potency entry in test [1], in test [2], in test [3], in [5], in [6] and in test [7] was “inactive” in each case. The Potency entry in test [8] is “inactive”. Besides, the Potency is 29.8 µM (active) in test [4] and 26.6 µM (active) in test [9].
For the compound `C/C(=N/NC(=O)c1ccncc1)C(=O)O`, the Potency result in test [1], in test [2], in test [3], in [4], in [9] and in test [5] was “inactive” throughout. The Potency result in [6] and in [8] was “inactive” each time.
Take `CCCCCCCCSCCO`: the Potency result in test [1], in test [2], in test [3], in [4], in [5] and in test [6] was “inactive” in each case. The Potency entry in test [7] and in test [8] was “inactive” each time.
For `CC(C)=CC=O`, the Potency entry in [1], in test [2], in [3], in [4], in test [9] and in [5] was “inactive” each time. In addition, the Potency result in test [6], in [7] and in test [8] was “inactive” each time.
For the compound `CCC(C(=O)OCCN(CC)CC)c1ccccc1` (stereo not given), the Potency entry in test [1], in test [2], in test [3], in [4], in test [9] and in test [5] was “inactive” in each case. Also, the Potency result in test [6], in [7] and in test [8] was “inactive” in each case. For the same compound, the call in test [10] was inactive.
For the compound `CC(C)(O)c1ccccc1CC[C@@H](SCC1(CC(=O)O)CC1)c1cccc(/C=C/c2ccc3ccc(Cl)cc3n2)c1`, the Potency entry in test [1], in [2], in [3], in test [4], in test [9] and in [5] was “inactive” throughout. Moreover, the Potency result in [6], in test [7] and in [8] was “inactive” in each case.
Take `C[Si]1(C)O[Si](C)(C)O[Si](C)(C)O1`: the Potency result in [1], in [2], in [3], in test [4], in [5] and in [6] was “inactive” each time. In addition, the Potency entry in test [7] and in test [8] was “inactive” throughout.
On to `NCC1CCCC(CN)C1` (stereo not given), for which the Potency entry in [1], in test [2], in [3], in [4], in [5] and in test [6] was “inactive” throughout. Also, the Potency result in test [7] and in test [8] was “inactive” in each case.
